In PubChem BioAssay (EPA / NIEHS) one finds outcome and AC50 data, which are given here for 40 compounds.

The source made the active and inactive calls. The calls were made as follows: active = hit-call score of the fitted dose curve at least 0.9, where 1 is the maximum; inactive = score below 0.9.

Read-out in the assay: Intercellular Adhesion Molecule 1 (ICAM1), ICAM1 (gene 3383)
As to the kind of experiment: LTEA_HepaRG_ICAM1: Life Technologies and Expression Analysis (LTEA) Assay for Intercellular Adhesion Molecule 1 (ICAM1) using HepaRG (AID 2283507). Conditions: mRNA level, 48 h; actives raise or lower the signal. The protocol: LTEA_HepaRG is a cell based, multiplexed-readout assay that uses HepaRG, a human liver cell line, with measurements taken at 48 hours after chemical dosing on a 96-well plate.LTEA_HepaRG_ICAM1 is one of 102 assay component(s) measured in the LTEA HepaRG cell culture assay. It is a marker of Fibrosis.Data from the assay component LTEA_HepaRG_ICAM1 was analyzed into 1 endpoint. This assay endpoint, LTEA_HepaRG_ICAM1, was analyzed with bidirectional fitting relative to DMSO as the negative control and baseline of activity. Using a type of inducible reporter, measures of mRNA induction for gain or loss-of-signal activity can be used to understand regulation of transcription factor activity. To generalize the intended target to other relatable targets, this assay endpoint is annotated to the cell adhesion molecules intended target family, where the subfamily is Immunoglobulin CAM.
A total of 1060 chemcials from the ToxCast library were tested in eight-point concentration-response experiments. Cell culture and cytotoxicity assays were conducted at Thermo Fisher Scientific's Custom Services facility (Madison, WI). A single lot of human HepaRG cells (Thermo Fisher Scientific, Frederick, MD) was used for the cell culture experiments. 96-well format collagen type I coated plates of human HepaRG cells were prepared using established methods. Briefly, cryopreserved HepaRG cells were thawed, plated at a density of approximately 100,000 cells/well in HepaRG Thaw, Plate, and General Purpose media (HPRG770, Thermo Fisher Scientific), and incubated for 48 hours. 0.5% DMSO was selected as vehicle control to balance the requisite need of DMSO in HepaRG cultures to maintain differentiation (for example, baseline metabolism, proportions of hepatocytes vs. cholangiocytes), while enabling further hepatic receptor pathway activation (for example, PXR and CAR) in response to chemical exposure. 48 hours after plating, the culture medium was replaced with HepaRG Serum-Free Incudtion Media. Cells were exposed to each test chemical in duplicate and maintained in CO2 incubators for another 48 hours. Chemical plates were thawed to room temperature and 200x concentrations of treatment groups were prepared. 8-point conentration-reponse curves were made with the highest exposure at 100 uM, followed by half-log dilutions, all in 0.5% DMSO. Each test plate contained variouse controls, induction positive controls (1mM phenobarbital), cytotoxicity positive controls ([…] aflatoxin B1), vehicle controls (0.5% DMSO), and total lysis controls (0.5% DMSO). Cell morphology images were taken using an Essen IncuCyte FLR automated microscope, with six 96-well plates imaged in about 24 minutes. Images were captured and exported and JPEG files. Spent culture media was transfered to black-well plates for the LDH assay, and remaining media was sorted at -80 C for later use. Cells were treated with RLT buffer and frozen until shipped for gene expression analysis. Total RNA was isolated from the cell suspension in 75 uL of Buffer RLT (Qiagen, Germantown, MD 20874) by Quintiles/Expression Analysis (Durham, NC) using a custom isolation procedure. Total RNA from each plate well was transferred to a preamplification plate. Fluidigm's 96.96 Dynamic ArrayTM (Fluidigm, Amsterdam, the Netherlands) technology was used for gene expression analyses by quantitative reverse transcription polymerase chain reaction (qRT-PCR, performed by Quintiles/Expression Analysis, Durham, NC)89. Standard TaqManTM Assays (Applied Biosystems/ThermoFisher Scientific, Foster City, CA) were used to assess the expression of 93 genes selected based on their selectivity and sensitivity to important hepatic receptors known to be modulated by environmental chemicals; importance in human hepatocyte functionality; and hepatotoxicity. […]
`CNC(=O)[C@H]1O[C@@H](n2cnc3c(NCc4cc(Cl)ccc4OCc4cc(C)no4)ncnc32)[C@H](O)[C@@H]1N`: the compound was called inactive.

As to `CC(C)(C)c1cc(O)c(C(C)(C)C)cc1O`, the AC50 was 50 µM (active).

Regarding `CCCCN(CCCC)CCCC`, the call was inactive.

For `CCCCCCCC=O`, the compound was classed as inactive.

Take `Cc1cc(NC(=O)C(=O)O)cc(C)c1Oc1ccc(O)c2c1CCC2`: the call was inactive.

Regarding `CCCCc1ccc2c(n1)[C@@H](c1ccc(OC)cc1C[C@H](C)C(=O)O)[C@H](C(=O)O)[C@H]2c1ccc2c(c1)OCO2`, the result was inactive.

In the case of `Cc1ccc(C)c(C)c1`, the compound was called inactive.

As to `Cc1nc(C)nc(N2C[C@@H](C)N(c3ccnc([C@@H](C)O)n3)[C@@H](C)C2)n1`, the outcome was inactive.

As to `O=C(O)CCCCC(=O)O`, the compound was called inactive.

Take `Cc1c(C(=O)O)c(O)cc2c1C(=O)c1c(O)c([C@@H]3O[C@H](CO)[C@@H](O)[C@H](O)[C@H]3O)c(O)c(O)c1C2=O`: the result was inactive.

On to `CC(C)c1ccc(C(=O)N=C(N)N)cc1S(C)(=O)=O`, for which the AC50 is 0.388 µM (active).

Take `Cc1ccc2ncccc2c1`: the outcome was inactive.

On to `NCCO`, for which the compound was classed as inactive.

As to `CCCCOC(=O)CCCCCCCCC(=O)OCCCC`, the result was inactive.

Take `CC1=C(/C=C/C(C)=C/C=C/C(C)=C/CO)C(C)(C)CCC1`: the compound was called inactive.

`COCCOCCOC`: the AC50 was 0.87 µM (active).

Take `O=C(N[C@@H](Cc1ccccc1)[C@@H](O)C(=O)N1C[C@@H](O)[C@@H](O)C1)c1cc2cc(Cl)ccc2[nH]1`: the compound was classed as inactive.

Turning to `CCCCC(CC)COC(=O)CC(C(=O)OCC(CC)CCCC)S(=O)(=O)O` (stereo not given), the call was inactive.

For `CCCCCCOCCO`, the compound was called inactive.

As to `Clc1cc(Cl)c(Cl)cc1Cl`, the call was inactive.

Regarding `COc1cc(-c2nc(NC(=O)c3cc4cc(C)cc(C)c4n3CC(=O)O)sc2CCC2CCCCC2)c(OC)cc1Cl`, the outcome was inactive.

On to `Nc1ccc(S(=O)(=O)c2ccc(N)cc2)cc1`, for which the compound was classed as inactive.

Turning to `CC(=O)OCCOCCOCCOC(C)=O`, the compound was called inactive.

As to `CCCCCCCCCCO`, the call was inactive.

On to `CCNc1cccc(C)c1`, for which the result was inactive.

With `CN[C@H]1CC[C@@H](c2ccc(Cl)c(Cl)c2)c2ccc(S(N)(=O)=O)cc21`, the half-maximal activity concentration (AC50) was 74.8 µM (active).

For the compound `COc1cc(C=O)ccc1O`, the compound was classed as inactive.

On to `FC(F)(F)C(F)(F)C(F)(F)C(F)(F)C(F)(F)C(F)(F)CCI`, for which the result was inactive.

Regarding `COc1ccc2c(c1)c(CC(=O)O)c(C)n2C(=O)c1ccc(Cl)cc1`, the compound was classed as inactive.

Consider `CN1CCN(Cc2cc(-c3ccc4[nH]c(=O)oc4c3)co2)[C@@H](c2ccc(F)cc2)C1`, for which the call was inactive.

`COc1ccc(S(=O)(=O)N2C(=O)[C@@](c3ccccc3OC)(N3C[C@H](O)C[C@H]3C(=O)N(C)C)c3cc(Cl)ccc32)c(OC)c1`: the AC50 was 21.6 µM (active).

Regarding `CCOc1ccc2c(c1)C(C)=CC(C)(C)N2`, the compound was called inactive.

For the compound `CC(=O)C(C)=CC1C(C)=CCCC1(C)C` (stereo not given), the result was inactive.

Take `O=[N+]([O-])C(CO)(CO)CO`: the compound was called inactive.

Turning to `C=CCc1ccc(O)c(OC)c1`, the outcome was inactive.

As to `CC=Cc1ccc(O)c(OC)c1`, the result was inactive.

As to `CC(=O)Oc1ccccc1C(=O)O`, the compound was called inactive.

Turning to `CCCCCCC(=O)OCC`, the result was inactive.

For `NCC1(Cc2noc(=O)[nH]2)CCCCC1`, the compound was called inactive.

With `O=c1c(O)c(-c2ccc(O)c(O)c2)oc2cc(O)cc(O)c12`, the result was inactive.
